Only a selection was taken, and hits are over-represented in it overall.
Methyltransferases: Primary Screen for Target Class Profiling of Small Molecule Inhibitors of Methyltransferases. purified enzyme, MTase-Glo SAH luminescence; stronger effect = lower value. calls only at 40 µM. hit rate 3.9% among 25,000; call rule not given here
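Each enzyme was reacted with SAM and its substrate, with compounds tested once at 40 uM; SAH formed was read by MTase-Glo luminescence.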
MTase-Glo counter: Counterscreen for Target Class Profiling of Small Molecule Inhibitors of Methyltransferases | shares compounds with Methyltransferases | AID 1745851, 2022 | hit rate 6% among 180 | Potency, µM (doses to about 57.3 µM), inactives show at the top dose activity change, negative = inhibition, actives largely listed as inhibitors | MTase-Glo coupled enzymes, SAH conversion luminescence, no MTase; active means well fitted inhibition curve with a large enough effect; inconclusive means small, poorly fitted or top-dose-only effect; further: potency means the concentration at half of the fitted maximal effect
Active calls of the source: *; i = inactive; ? = inconclusive; + = active, no number; [ ] = another dose, or the depositor's remark. On the % scale 0 is the no-effect control and ±100 the full control effect.

SMILES | Methyltransferases | others
COc1ccccc1CNC(=O)C(C)n1ccc2cc(S(=O)(=O)N3CCCCC3)ccc21 (stereo not given) | i
CCCN1C(=O)c2ccc(-c3ccco3)n2CC1(C)C(=O)NC1CCCCCC1 (stereo not given) | i
Cc1ccc(CNC(=O)C2(C)Cn3nc(C(=O)NCc4ccccc4C)cc3C(=O)N2C)cc1 (stereo not given) | i
COc1cccc([S+](=O)([O-])N2CCC3(C2)N=C(c2cccnc2)C(=O)N3)c1 (stereo not given) | + | MTase-Glo counter=0%
COc1cc(F)ccc1-c1cc(-c2ccc(=O)[nH]c2)c2cncn2c1 | + | MTase-Glo counter=?
CCOC(=O)c1cc2n(n1)CC(C)(C(=O)NCCCOC)N(c1ccc(CC)cc1)C2=O (stereo not given) | i
CC(C(=O)NCc1ccccc1)n1ccc2cc(S(=O)(=O)N3CCCCC3)ccc21 (stereo not given) | i
CN(CC(=O)Nc1ccc(Br)cc1F)S(=O)(=O)c1ccc2[nH]c3c(c2c1)CCCC3 | i
COc1cccc(CN2C(=O)c3nc4ccccc4n3CC2(C)C(=O)NCc2ccccc2)c1OC (stereo not given) | i
O=C(CCc1nnc2n(Cc3ccc(F)cc3)c(=O)c3ccccc3n12)NC1CCN(Cc2ccccc2)CC1 | i
CC(=O)Nc1cccc(-c2cc3c(cn2)CN(Cc2ccccc2)CCN3)c1 | + | MTase-Glo counter=-2%[85.7 µM]
CCCn1c(=O)c2cc(Cl)ccc2n2c(SCC(=O)NCc3ccccc3Cl)nnc12 | i
O=C(O)c1ccc(OC2OC(CO)C(O)C(O)C2O)cc1 (stereo not given) | i
CC(C)CCN1C[C@@H]2C[C@H]1C(=O)N(Cc1cccnc1)c1ccccc1O2 | i
Nc1nc(NCC2CCC(CNS(=O)(=O)c3cccc4ccccc34)CC2)nc2ccccc12 (stereo not given) | +
COc1ccc(N2CCN(c3nc(C(=O)NCc4cccc(C)c4)cs3)CC2)cc1 | i
C=C1C(=O)O[C@@H]2/C=C(\C)CC/C=C(\C(=O)O[C@@H]3O[C@H](CO)[C@@H](O)[C@H](O)[C@H]3O)CC[C@@H]12 | i
O=S(=O)(c1ccccc1)c1nnn2c1nc(NC1CCCCC1)c1cc(Cl)ccc12 | i
Cc1ccc(NC(=O)CN(C)S(=O)(=O)c2ccc3[nH]c4c(c3c2)CCCC4)c(Br)c1 | i
C=C(C)C(=O)OC1C(OC(C)=O)/C(C=O)=C\CC/C(CO)=C/C2OC(=O)C(=C)C21 (stereo not given) | i
Cn1c(COc2cccc(CN3CCCC3)c2Cl)nnc1C1CC(N)C1 (stereo not given) | + | MTase-Glo counter=-5%
Cc1ccc(NC(=O)Cn2nc3n(CCCOC(C)C)c(=O)c4ccccc4n3c2=O)c(C)c1 | i
COC(=O)C(Cc1c[nH]c2ccccc12)NC(=O)c1ccc(Br)cc1 (stereo not given) | i
CCOC(=O)c1cc2n(n1)CC(C)(C(=O)NCc1ccc(F)cc1)N(Cc1ccc(OC)cc1)C2=O (stereo not given) | i
COc1ccc(N2C(=O)c3cc4ccccc4n3CC2(C)C(=O)NC2CCCC2)cc1OC (stereo not given) | i
SMILES | Methyltransferases | others
COc1ccc(CNC(=O)C(C)n2ccc3cc(S(=O)(=O)N4CCCC4)ccc32)c(OC)c1 (stereo not given) | i
C=C1C(=O)O[C@@H]2[C@H]3O[C@]3(C)CCC=C(C)CC[C@@H]12 | i
CN1CCN(c2ncnc3sc4c(c23)CCNC4)CC1 | + | MTase-Glo counter=15µM*
COc1ccc2c(c1)c(NC(C)=O)c1n2CC(C)(C(=O)NC2CCCCCC2)N(C2CCCC2)C1=O (stereo not given) | i
CN1C(=O)c2cc(C(=O)NCc3ccco3)nn2CC1(C)C(=O)NCc1ccc(F)cc1 (stereo not given) | i
CC(C)Cn1c(=O)c2ccccc2n2c(CCC(=O)NCCc3ccccc3)nnc12 | i
CCOC(=O)c1cc2n(n1)CC(C)(C(=O)NCCOC)N(c1cc(Cl)ccc1OC)C2=O (stereo not given) | i
CCOC(=O)c1cc2n(n1)CC(C)(C(=O)NCCOC)N(c1ccc(C)c(C)c1)C2=O (stereo not given) | i
COCCNC(=O)c1nc(-c2ccsc2)c2ccccn12 | i
C[C@@H]1O[C@@H](O[C@H]2[C@H](OC(=O)C34CCC(C)(C)CC3C3=CCC5C6(C)CC(O)C(O[C@@H]7O[C@H](CO)[C@@H](O)[C@H](O)[C@H]7O)C(C)(C(=O)O)C6CCC5(C)C3(CO)CC4)O[C@H](C)[C@H](O)[C@@H]2O)[C@H](O)[C@H](O)[C@H]1O[C@@H]1OC[C@@H](O)[C@H](O)[C@H]1O (stereo not given in full) | +
CC1CCCC(NC(=O)C2(C)Cn3c(cc4sccc43)C(=O)N2Cc2ccccc2)C1C (stereo not given) | i
Cc1ccc(C)c(N2C(=O)c3cc(C(C)(C)C)nn3CC2(C)C(=O)NCc2ccccc2)c1 (stereo not given) | i
Nc1nc(NCc2ccc(Cl)cc2Cl)cc(C2CC(O)C2)n1 (stereo not given) | + | MTase-Glo counter=-3%
Cc1cc2c(cc3n2CC(C(=O)NC2CCCCCC2)(c2ccccc2)N(Cc2ccccc2)C3=O)o1 (stereo not given) | i
CC(C)NC(=O)c1ccccc1OCC1CCCN(Cc2cn(C)c3ccccc23)C1 (stereo not given) | + | MTase-Glo counter=4%
COc1ccc(NS(=O)(=O)c2cc3c(cc2Cl)n(C)c(=O)n3C)cc1 | i
COc1ccccc1CNS(=O)(=O)c1cc2c(cc1Cl)n(C)c(=O)n2C | i
COc1ccccc1NC(=O)c1sc(=S)n2c1[nH]c(=O)c1ccc(Cl)cc12 | i
CN1C(=O)c2cc(C(=O)NCc3ccccc3Br)nn2CC1(C)C(=O)NC1CCCC1 (stereo not given) | i
CCOc1cccc(C2c3cccn3-c3sc4c(c3CN2C(=O)NC(C)C)CCCC4)c1 (stereo not given) | i
COc1ccccc1CNC(=O)c1ccc2c(=O)n(-c3ccc(F)cc3)c3nnc(C)n3c2c1 | i
COc1cccc(CNc2nc3c(S(=O)(=O)c4ccccc4)nnn3c3ccc(Cl)cc23)c1 | i
CCC1c2ccc(C)n2CCN1C(=O)Nc1ccc(F)c(Cl)c1 (stereo not given) | i
Cc1cc(N2CCN(Cc3nnc(C4CC(N)C4)n3C)CC2)cc(C)n1 (stereo not given) | i
CC(C)(C)c1cc2n(n1)CC(C)(C(=O)NC1CCCCC1)N(Cc1ccccc1)C2=O (stereo not given) | i
SMILES | Methyltransferases | others
CCOC(=O)C1CCN(C(=O)c2ccc3nccn3c2)CC1 | i
COc1ccc2nc([C@H]3CCN(C4CCCCC4)C3)[nH]c2c1 | + | MTase-Glo counter=-5%[85.7 µM]
c1ccc(Cn2cc(CN3CCN(c4ccncc4)CC3)c(-c3cc4ccccc4o3)n2)cc1 | + | MTase-Glo counter=5%
Cc1ccc(S(=O)(=O)NCCc2nc(-c3ccc4c(c3)ncn4C)no2)cc1 | i
CCOC(=O)C1CCCN(c2nc3c(S(=O)(=O)c4ccc(Br)cc4)nnn3c3ccccc23)C1 (stereo not given) | i
OCC1(Cc2ccccc2)CCCN(Cc2cn[nH]c2-c2ccc(F)cc2)C1 (stereo not given) | + | MTase-Glo counter=2%
CCCN(C)C(=O)CCc1ccnc(N2CCOCC2)c1 | i
CC1CCCC(NC(=O)C2(C)Cn3c(cc4sccc43)C(=O)N2C2CCCCCC2)C1C (stereo not given) | i
CCC1c2ccc(C)n2CCN1C(=O)Nc1cc(Cl)ccc1C (stereo not given) | i
COc1ccc(-c2cc3n(n2)CC(C)(C(=O)NCc2ccccc2)N(CCc2cccs2)C3=O)cc1 (stereo not given) | i

Bioassay records from PubChem.
